# Test results reported in PubChem BioAssay AID862 (The Scripps Research Institute Molecular Screening Center, 2007).
# Hit rate of the full screen: of about 190,000 compounds, about 1,700 (0.89%) were called active.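 Rule for the calls: active = inhibition above the mean inhibition across all screened compounds plus 3 SD (cut at about 44% in these data); inactive = the rest.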 Shown is part of a subset that was picked to be rich in actives.
# Test: blockers of STAT3 transcriptional signaling – U3A cells, luciferase, luminescence, MLSCN library, primary screen (AID 862);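 note: 0% = DMSO only wells and 100% = 100 µM nifuroxazide control wells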
# Conditions: IL-6 STAT3-luciferase reporter, at 5.5 µM, hits give high values, host cell line lacks STAT1
row,Compound,inhibition
1,Cc1cc(CNC(=O)c2cccc([N+](=O)[O-])c2)c2ccccc2n1,12.3% (inactive)
2,COc1ccc(S(=O)(=O)Nc2ccc3oc(C)c(C(C)=O)c3c2)cc1,46% (active)
3,CC(C)CNC(=O)CC(NCC(C)C)C(=O)O (centres undefined),17.2% (inactive)
4,CCCN(CC(=O)Nc1ccccc1C)C(=O)c1cc(=O)[nH]c2ccccc12,3.5% (inactive)
5,CC(C)Cn1c(N)c(C(=O)COC(=O)CN2C(=O)C3CC=CCC3C2=O)c(=O)n(C)c1=O (centres undefined),30.1% (inactive)
6,O=c1c2c(nc3nc[nH]n13)CCC2,-1.5% (inactive)
7,c1ccc(-c2noc(-c3cccs3)n2)nc1,43.8% (active)
8,C/C(=N\NC(=O)CNC(=O)C(c1ccccc1)c1ccccc1)c1ccc(C)cc1,-6.9% (inactive)
9,Cc1ccc(NC(=O)Nc2ccccc2)c(Br)c1,16.3% (inactive)
10,CCCNC(=O)c1c(N)n(-c2ccc(S(N)(=O)=O)cc2)c2nc3ccccc3nc12,21.5% (inactive)
11,NC(=O)Cc1nc2scc(-c3ccc(Cl)cc3)c2c(=O)[nH]1,16% (inactive)
12,Cc1ccc(-c2csc(NC(=O)Cc3cccs3)n2)cc1C,12.1% (inactive)
13,CC(C)c1nc(-c2ccccn2)no1,-0.3% (inactive)
14,COc1ccccc1CNC(=O)CCn1c(=O)sc2ccccc21,-0.6% (inactive)
15,c1ccc(-c2[nH]ncc2-c2nc3ccccc3[nH]2)cc1,15.2% (inactive)
16,OCCNCc1cccc(OCc2ccccc2Cl)c1,-9.4% (inactive)
17,Cc1cccc(C)c1NC(=O)Nc1ccccc1-n1ccnc1,4% (inactive)
18,CCCOc1ccc(C(=O)NCCc2ccccc2)cc1,50.3% (active)
19,Cc1ccnc(NC(=O)C(C)N2C(=O)c3ccccc3C2=O)c1 (centres undefined),1.4% (inactive)
20,CCN(CC)S(=O)(=O)c1ccc2nc(COC(=O)c3n[nH]c4ccccc34)[nH]c2c1,19.1% (inactive)
21,Cc1ccc(-c2cn3cc([N+](=O)[O-])ccc3n2)cc1,86.6% (active)
22,CCS(=O)(=O)Nc1ccc(C2=NN(C(C)=O)C(c3cccs3)C2)cc1 (centres undefined),6.9% (inactive)
23,Cn1cc([N+](=O)[O-])c(C(=O)Nc2ccc3c(c2)OCCO3)n1,51.3% (active)

row,Compound,inhibition
1,O=C(Nc1ccc2cn[nH]c2c1)c1ccc(S(=O)(=O)N2CCOCC2)cc1,-32.5% (inactive)
2,Cc1noc(NS(=O)(=O)c2ccc(N/C=C/C(=O)c3ccccc3)cc2)c1C,-6.5% (inactive)
3,CCC(=O)Nc1ccc2c(c1)nc(CCN1CCN(C)CC1)n2C,9.8% (inactive)
4,CN(c1ccccc1)c1nc(N)c([N+](=O)[O-])c(NCc2ccco2)n1,-0.4% (inactive)
5,Cc1cc(NC(=O)CN2C(=O)NC(C)(CCc3ccccc3)C2=O)no1 (centres undefined),-5.6% (inactive)
6,Cc1ccsc1C(=O)OCC(=O)c1cc(C)n(CC2CCCO2)c1C (centres undefined),95.8% (active)
7,N#Cc1nc(-c2ccc(OCc3ccccc3)cc2)oc1NCCCN1CCOCC1,14.7% (inactive)
8,COc1ccc(/C=C/C2=CC(C)(C)NC(=S)N2)c(OC)c1,9.7% (inactive)
9,COc1cccc(NC(=O)Cn2c3ccccc3c3nc4n(c(=O)c32)CCS4)c1,12.7% (inactive)
10,COc1ccccc1NC(=O)c1c(Br)cnn1C,25.4% (inactive)
11,c1ccc2[nH]c(-c3nc4ccccc4[nH]3)nc2c1,44.2% (active)
12,CC(C)(C)NCCCOc1ccc(Cl)cc1C(C)(C)C,-0.4% (inactive)
13,Brc1ccc(-c2csc(N/N=C/c3ccc4c(c3)OCO4)n2)cc1,5% (inactive)
14,O=C(CSc1nc2ccccc2c(=O)n1CCCO)N1CCc2ccccc21,12.6% (inactive)
15,Cc1ccc(OCCCn2c(=O)oc3ccccc32)cc1,16.3% (inactive)
16,COc1ccc(OC)c(N=Cc2c(O)[nH]c3ccccc23)c1,22.7% (inactive)
17,C=CCNc1scc(-c2ccccc2)[n+]1CC=C,4.7% (inactive)
18,CC(=O)NCCc1nc2cc(NC(=O)c3ccccc3)ccc2n1C,15.8% (inactive)
19,COc1ccc(/C(=N\O)c2nccc3cc(OC)c(OC)cc23)cc1OC,-1.8% (inactive)
20,COc1c(Cl)cc(C(=O)Nc2ccc(Cl)cn2)cc1Cl,-37.3% (inactive)
21,CCCCCc1ccc(-c2ccc(OCC)cc2)nc1,25.3% (inactive)
22,COCCn1c(C)cc(C2=NNC(=Nc3ccc(F)cc3)SC2)c1C,-33.4% (inactive)
23,CCc1ccc(-n2c(SCc3cc(=O)n4cc(Br)ccc4n3)nc3[nH]ncc3c2=O)cc1,9.7% (inactive)

row,Compound,inhibition
1,O=[N+]([O-])c1ccc2oc(-c3cccc(O)c3)nc2c1,1.8% (inactive)
2,COc1cc(SC)ccc1C(=O)Nc1cc(C)ccn1,55.6% (active)
3,CC(=O)Nc1ccc(C(=O)CSc2nnc(Cc3ccccc3)o2)cc1,0.2% (inactive)
4,Cc1ccc(NC(=O)CN(C)CC(=O)Nc2cccc(F)c2)cc1[N+](=O)[O-],46.8% (active)
5,COC(=O)Cc1ccc(OCC(=O)Nc2ccc(OC(F)(F)F)cc2)cc1,-10.9% (inactive)
6,COc1ccc(C(=O)CSc2nnc(-c3ccco3)o2)cc1,2.9% (inactive)
7,O=C(Oc1ccccc1)c1ccc2nccnc2c1,2.6% (inactive)
8,C1CC1Cc1noc(CN2CCN(CC3CC3)CC2)n1,2.5% (inactive)
9,O=c1[nH]c(CN2CCOCC2)nc2cc(Cl)ccc12,4.9% (inactive)
10,N=c1n(CCc2ccccc2)c2ccccc2n1Cc1ccccc1F,0.2% (inactive)
11,CCSc1nnc(NC(=O)c2ccc(C)cc2)s1,60.6% (active)
12,Cc1cc(NC(=O)c2cc(-c3cccs3)on2)nn1Cc1ccc(Cl)cc1,47.2% (active)
13,O=C(c1ccccc1)c1ccc(OCC(O)CN2CCCC2)cc1 (centres undefined),-2.9% (inactive)
14,COC(=O)NC1(C(F)(F)F)NC(=O)N(C2CCCCC2)C1=O (centres undefined),7.4% (inactive)
15,CCOc1cccc(/C=C/c2ccc3ccccc3n2)c1OC(C)=O,58.6% (active)
16,Cc1cc(NC(=O)CSc2nc3c(cc2C#N)CCCCC3)no1,-1.5% (inactive)
17,CO/N=C/CC(=O)c1ccc(OC)cc1,6.2% (inactive)
18,COc1cccc(-c2nc3cc(C)ccc3o2)c1,45% (active)
19,O=C(N/N=C/C=C/c1ccco1)c1cccs1,-6.8% (inactive)
20,COc1ccc(C(=O)Nc2nncs2)c(OC)c1,8.6% (inactive)
21,Cc1cc(C(=O)COc2ccccc2[N+](=O)[O-])c(C)n1-c1cccc(S(=O)(=O)N2CCOCC2)c1,-4.1% (inactive)
22,CCOc1cc(/C=C(/C#N)c2ccc(Cl)cc2)cc(Cl)c1OCC(=O)O,63.3% (active)
23,Cc1ccc(-n2ncc3c(=O)[nH]cnc32)c(C)c1,10.7% (inactive)
